FBW7 act: human FBW7 E3 ligase activation, primary screen. actives 0.13% (n = 650,000). normalized activity (activation), % at 26.1 µM. AlphaScreen FBW7–phospho-cyclin E peptide binding, activator screen; in the data active means normalized activity above about 1.9%;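 further: purified mutant Fbw7 with reduced substrate affinity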
MITF primary: blocks human microphthalmia-associated transcription factor; AlphaScreen MITF homodimerization, bead proximity signal; actives 0.91% (n = 650,000); inhibition, % at 2.6 µM; in the data active means inhibition above about 50%;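 further: 0% = vehicle wells with protein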
Target sequence (O75030 whole entry, looked up): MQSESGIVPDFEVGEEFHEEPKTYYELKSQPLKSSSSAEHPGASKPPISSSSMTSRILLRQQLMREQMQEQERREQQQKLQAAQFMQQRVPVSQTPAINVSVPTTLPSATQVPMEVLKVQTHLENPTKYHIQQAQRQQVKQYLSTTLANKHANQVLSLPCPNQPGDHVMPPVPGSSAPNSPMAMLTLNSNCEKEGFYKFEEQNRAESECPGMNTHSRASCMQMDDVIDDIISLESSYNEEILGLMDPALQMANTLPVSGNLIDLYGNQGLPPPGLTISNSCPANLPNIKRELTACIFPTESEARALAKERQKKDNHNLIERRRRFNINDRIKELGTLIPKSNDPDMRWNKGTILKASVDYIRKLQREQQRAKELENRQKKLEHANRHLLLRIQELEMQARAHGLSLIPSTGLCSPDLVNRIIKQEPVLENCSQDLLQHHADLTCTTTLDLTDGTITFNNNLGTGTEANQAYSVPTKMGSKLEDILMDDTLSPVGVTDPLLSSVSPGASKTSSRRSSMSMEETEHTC
GPR151 ag: activators of human GPR151 | AID 1508602 | Q8TDV0 | PathHunter beta-arrestin GPR151 cells, luminescence | actives 1% (n = 650,000) | activation, % at 11.2 µM; in the data active means activation above about 4.9%;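 further: 0% = median of compound wells and 100% = cells with positive control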
TEAD-YAP block: TEAD-YAP interaction inhibition; inhibition, % at 9.12 µM; HEK-TIYL cells, TEAD-Gal4/YAP UAS-luciferase luminescence; AID 1259422; actives 1.4% (n = 640,000); in the data active means inhibition above about 32%;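 further: 0% = median of test compound wells and 100% = reference inhibitor wells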
GPR151 confirm: confirmation of human GPR151 activators; shares compounds with GPR151 ag; GPR151 PathHunter beta-arrestin cells, luminescence, 90 min; % of EA-reagent control over plate median; activation, % at 11.2 µM; 6,700 tested, under 10 active; AID 1508609;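 active means mean percent activation across replicates above the confirmation screen cutoff of 4.91%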
GPR119 counter: GPR119 activation, counter-screen for GPR151 activators. shares compounds with GPR151 ag. activation, % at 11.2 µM. GPR119 PathHunter beta-arrestin cells, luminescence, 90 min; 0 = compound-well median, 100 = enzyme-acceptor control. actives 0.3% (n = 6,700);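 active means mean percent activation in the counterscreen above 29.09%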;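 further: counterscreen on off-target GPR119 to flag nonselective hits from the GPR151 activator screen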
Numbers without * were called inactive; . = not tested or not shown; ! = not active in a repeat. An excerpt weighted towards active compounds, which were near 3.4% of everything screened.

SMILES	FBW7 act	MITF primary	GPR151 ag	TEAD-YAP block	GPR151 confirm	GPR119 counter
CCCCNC(=S)Nc1ccc(F)c([N+](=O)[O-])c1	0	1	-1	14	.	.
CCOC(=O)c1cc2c(c(CSc3nc4ccccc4c(=O)n3Cc3ccccc3)c1)OCOC2	0	-8	-1	-6	.	.
NC(=O)NC(=O)COc1ccc(F)cc1Br	0	3	8.2*	-23	0	0
c1ccc2oc(NC3=NCN(C4CCCCC4)CN3)nc2c1	0	-9	9.9*	-13	1	4
NC(=O)c1ccccc1NC(=O)CCN1C(=O)c2cccc([N+](=O)[O-])c2C1=O	1	9	5.4*	-1	-1	8
COc1ccc(C(=O)Nc2ccccc2)cc1S(=O)(=O)N1CCCc2ccccc21	0	32	-1	19	.	.
CCSc1nnc2[nH]c(=O)c(C)c(C)n12	0	-3	1	10	.	.
Cc1cc(C(=O)C(F)(F)F)c(C)n1-c1nccs1	0	-12	0	2	.	.
CCCCC(c1nnnn1CCOC)N1CCN(c2ccccc2)CC1 (configuration not stated)	0	7	5.1*	-1	1	9
COc1cc(Nc2nc(NCCN3CCOCC3)c3ncn(CCN4CCCC4=O)c3n2)cc(OC)c1OC	0	17	5.7*	0	2	4
Cc1ccc(Br)c(NS(=O)(=O)c2cccc(C(=O)O)c2)c1	1	9	0	3	.	.
FC(F)(F)c1cccc(-c2cnnc(N3CCN(c4ccccn4)CC3)n2)c1	0	12	15*	12	0	9
Cc1ccc(OCC(=O)Nc2nnc(S(=O)(=O)NCc3ccccc3)s2)cc1	0	-9	8.7*	-26	1	-1
Cc1ccc(NC(=O)N[C@H]2C[C@H]3C(=O)N[C@@H](C)C(=O)N3C2)cc1Cl	0	0	2	2	.	.
CC(OCc1ccccc1)C(NC(=O)OC(C)(C)C)C(=O)Nc1nccs1 (configuration not stated)	0	-1	13*	1	1	7
CC1=NN(c2ccc(S(N)(=O)=O)cc2)C(=O)/C1=C\c1ccc2c(c1)OCO2	0	13	1	2	.	.
COc1ccc(Cl)cc1NC(=O)c1cc2c(CO)cnc(C)c2oc1=N	0	11	0	3	.	.
COc1ccc(-c2cc(C(=O)N3CCCCC3C)[nH]n2)cc1 (configuration not stated)	0	-5	5.3*	-40	-1	-9
COC(=O)C1=C(C)NC2=C(C(=O)CC(c3cccs3)C2)C1c1ccc(OC)c(O)c1 (configuration not stated)	0	18	1	-1	.	.
COc1ccc(C2C(C(C)=O)=C(C)N=c3s/c(=C\c4cccnc4)c(=O)n32)c(OC)c1 (configuration not stated)	0	10	7.1*	-1	-1	4
O=C(COC(=O)CN1C(=O)c2cccc([N+](=O)[O-])c2C1=O)OCN1C(=O)c2ccccc2C1=O	1	34	4.9*	-12	0	4
COc1ccc(-c2cc(C(=O)Nc3cnn(Cc4ccc(F)cc4)c3)no2)cc1OC	0	-3	9.9*	6	0	-4
Cc1cnn(C(=S)NCc2ccco2)c1	0	8	5.1*	-2	0	-7
Cc1cccn2c(=O)c(/C=C(\C#N)C(=O)NC3CCCC3)c(Oc3ccc(F)cc3)nc12	0	18	0	13	.	.
CCOc1ccc2cc(C#N)c(SCC(=O)NC(C)(C)C)nc2c1	0	-1	7.0*	-2	0	6
SMILES	FBW7 act	MITF primary	GPR151 ag	TEAD-YAP block	GPR151 confirm	GPR119 counter
O=C(N/N=C/c1ccc(O)cc1)c1[nH]ncc1I	1	3	-8	-9	.	.
Cc1nc(N)n(N)c(=O)c1Cc1ccccc1	0	-9	6.4*	-2	1	-3
CC(=O)N1N=C(c2ccccc2)CC1c1cn(-c2ccccc2)nc1-c1ccc(C)cc1 (configuration not stated)	0	8	6.0*	-6	0	-6
COc1ccc(NC(=O)Nc2ccc(F)cc2F)c([N+](=O)[O-])c1	0	-10	5.0*	-14	0	6
CCOc1cccc(/C=N/n2c(C)nnc2-n2nc(C)cc2C)c1O	0	10	0	1	.	.
Nc1ncnc(Nc2ccc(Nc3ccccc3)cc2)c1[N+](=O)[O-]	0	23	8.7*	7	-2	-1
COc1ccc(C(=O)N2CCN(Cc3c[nH]c4ccccc34)CC2)cc1OC	0	17	1	9	.	.
Cc1cccc(-c2nc3cc(NC(=O)c4sc5ccccc5c4Cl)ccc3o2)c1	0	10	0	4	.	.
O=C(N1CCCCCC1)N1CCN(C(=O)N2CCOCC2)CC1	0	-2	5.8*	-2	0	3
COc1ccc(OC)c(C=C2C(=O)OC(C)(c3ccccc3)OC2=O)c1 (configuration not stated)	0	22	1	-8	.	.
NC(=O)CN1CCN(CC(=O)Nc2ccccc2F)CC1	1	15	0	4	.	.
CCOc1cc(/C=N/NS(C)(=O)=O)ccc1O	0	11	9.0*	15	0	-6
C=CCn1c2ccccc2n2cc(-c3ccc(OC)cc3)nc12	0	4	-1	-9	.	.
C#CC1(OCC(O)CN2CCc3cc(OC)c(OC)cc3C2)CCCCC1 (configuration not stated)	0	-12	-1	9	.	.
CSc1ccc(CNCCCn2ccnc2)cc1	0	13	0	4	.	.
COc1cccc(NC(=S)Nc2ccccc2OC)c1	0	16	13*	-8	1	-1
Cc1ccc(NS(=O)(=O)c2ccccc2)nc1	0	1	0	4	.	.
O=c1c2ccccc2nc(-c2ccc(F)cc2)n1NCc1ccc(Cl)cc1Cl	0	-3	1	3	.	.
Cc1ccc(C(=O)C2=C(O)C(=O)N(CCN3CCOCC3)C2c2ccccn2)o1 (configuration not stated)	0	27	7.9*	5	0	-1
Cc1cccc2cc(CN(Cc3ccco3)Cc3nnnn3C(C)(C)C)c(=O)[nH]c12	0	3	6.2*	2	0	2
CCOC(=O)COn1c(=O)c(-c2ccc(Oc3ccccc3)cc2)[n+]([O-])c2ccccc21	0	-10	5.3*	-12	0	-6
Cc1c(O)ccc(C(=O)CN2CCN(c3ccccc3F)CC2)c1O	0	-1	5.0*	3	1	1
Cc1cc(C(=O)O/N=C(\N)c2ccc(Br)cc2)ccc1[N+](=O)[O-]	0	3	6.4*	0	-1	-12

Screens (PubChem BioAssay)
